Calls of active or inactive are those of the source. Where a call stands in place of a potency, no number is given. The call rests on the fitted dose curve; in most records, active means well fitted curve in the direction sought with a large enough effect in the repeat runs; inconclusive means weak or mixed curves; inactive means flat fitted curve, though single readings scatter.
Assay: qHTS assay to test for compound auto fluorescence at 460 nm (blue) in HepG2 cell free culture (AID 720685)
Settings: Cell-free culture medium, blue autofluorescence 405/460 nm; series mostly up to 91.3 µM
In short: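 Compound (23 nL) or DMSO pinned into cell-free MEM with 10% FBS; blue fluorescence read at 405/460 nm excitation/emission, expressed as auto-fluorescence equivalency to triamterene.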

Compound	Potency
CCc1ccccc1O	inactive
CN(C)c1cccc(O)c1	inactive
O=C1N=C(O)CN1/N=C/c1ccc(-c2ccc([N+](=O)[O-])cc2)o1	inactive
CS(=O)(=O)Nc1ccc([N+](=O)[O-])cc1Oc1ccccc1	inactive
C=C1CC[C@H](O)CC1=C/C=C1\CCC[C@]2(C)[C@@H]([C@H](C)/C=C/[C@H](C)C(C)C)CC[C@@H]12	inactive
O=[N+]([O-])c1cc(N(CCO)CCO)ccc1NCCO	inactive
CCCCC(CC)COC(C)=O (stereo not given)	inactive
CCCCCCCCCC(=O)O	inactive
OCC#CCO	inactive
Cc1cc(NS(=O)(=O)c2ccc(N)cc2)no1	inactive
CC1CC(OC(=O)c2ccccc2O)CC(C)(C)C1 (stereo not given)	inactive
Oc1ccc2ccccc2c1N=Nc1ccccc1	inactive
O=C1CCCCC1	inactive
O=C(O)c1ccc([N+](=O)[O-])cc1	inactive
CC(C)n1c(/C=C/[C@@H](O)C[C@@H](O)CC(=O)O)c(-c2ccc(F)cc2)c2ccccc21	inactive
CC1COc2ccccc2N1C(=O)C(Cl)Cl (stereo not given)	inactive
CCCCCCC(C)(C)S	inactive
CC(=O)[C@@]1(O)CC[C@H]2[C@@H]3CCC4=CC(=O)CC[C@]4(C)[C@H]3CC[C@@]21C	inactive
CC(C)NCC(O)COc1cccc2ccccc12 (stereo not given)	inactive
CCCCCCCCCCC=CC1CC(=O)OC1=O (stereo not given)	inactive
O=S(=O)(Oc1ccc(Cl)cc1Cl)c1ccccc1	inactive
Cc1cc(O)cc(C)c1Cl	inactive
NCCNCCNCCNCCN	inactive
Cc1ccc(C(=O)O)o1	inactive
CC(C)(C)C(=O)C1C(=O)c2ccccc2C1=O	inactive

Reference: PubChem BioAssay (Tox21)
